Screens: PubChem, The Scripps Research Institute Molecular Screening Center
FBW7 activator – FBW7 E3 ligase activators, primary screen, biochemical, AlphaScreen, human. actives 0.13% (n = 650,000). normalized activity (activation), % at 26.1 µM. AlphaScreen FBW7–phospho-cyclin E peptide binding, activator screen; in the data active = normalized activity above about 1.9%;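 also: purified mutant Fbw7 with reduced substrate affinity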
Target sequence (Q969H0 whole entry, looked up): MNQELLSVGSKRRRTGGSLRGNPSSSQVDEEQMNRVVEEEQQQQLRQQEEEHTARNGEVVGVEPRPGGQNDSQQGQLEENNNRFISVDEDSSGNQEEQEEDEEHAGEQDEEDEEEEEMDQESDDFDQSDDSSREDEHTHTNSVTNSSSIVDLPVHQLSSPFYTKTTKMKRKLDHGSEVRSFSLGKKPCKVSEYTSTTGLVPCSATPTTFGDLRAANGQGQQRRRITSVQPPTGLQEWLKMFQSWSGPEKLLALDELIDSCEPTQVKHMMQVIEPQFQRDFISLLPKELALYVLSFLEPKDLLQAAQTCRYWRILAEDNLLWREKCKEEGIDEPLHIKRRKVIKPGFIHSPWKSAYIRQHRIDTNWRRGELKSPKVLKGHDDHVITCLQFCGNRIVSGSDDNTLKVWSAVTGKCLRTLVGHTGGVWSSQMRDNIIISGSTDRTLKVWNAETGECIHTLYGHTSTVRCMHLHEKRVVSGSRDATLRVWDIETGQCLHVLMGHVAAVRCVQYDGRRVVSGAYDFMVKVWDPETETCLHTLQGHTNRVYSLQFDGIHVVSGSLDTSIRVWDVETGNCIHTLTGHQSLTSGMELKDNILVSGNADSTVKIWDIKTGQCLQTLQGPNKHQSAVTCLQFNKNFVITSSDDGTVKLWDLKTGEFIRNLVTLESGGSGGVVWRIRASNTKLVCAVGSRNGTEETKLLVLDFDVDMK
TEAD-YAP block – TEAD-YAP interaction inhibition, primary screen, TEAD-YAP interaction inhibitor project, luminescence, HEK-TIYL cells | TEAD-Gal4/YAP UAS-luciferase luminescence | inhibition, % at 9.12 µM | actives 1.4% (n = 640,000); in the data active = inhibition above about 32%;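 also: 0% = median of test compound wells and 100% = reference inhibitor wells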
GPR151 activ – activators of human GPR151, primary screen, cell-based, PathHunter beta-arrestin, luminescence; activation, % at 11.2 µM; AID 1508602, 2020; G-protein coupled receptor 151 (Homo sapiens), Q8TDV0; PathHunter beta-arrestin GPR151 cells; actives 1% (n = 650,000); in the data active = activation above about 4.9%;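 also: 0% = median of compound wells and 100% = cells with positive control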
MITF inh – MITF inhibitors, primary screen, biochemical, AlphaScreen, human; AlphaScreen MITF homodimerization, bead proximity signal; actives 0.91% (n = 650,000); Microphthalmia-associated transcription factor (Homo sapiens), O75030; inhibition, % at 2.6 µM; in the data active = inhibition above about 50%;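 also: 0% = vehicle wells with protein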
Active calls of the source: *. Compounds with a hit are over-represented: about 3.5% of the library has one in this group of screens.

How did COc1ccc(Cl)cc1NC(=O)C1CCCN1C(=O)Nc1cccc(C(C)=O)c1 (stereo unspecified) do in these assays?
FBW7 activator: 0; TEAD-YAP block: 8; GPR151 activ: 0; MITF inh: 16

What do the screens show for `O=C1CCCN1CCn1cnc2c(NCCN3CCOCC3)nc(-c3ccc(N4CCOCC4)nc3)nc21`?
FBW7 activator: 0; TEAD-YAP block: -14; GPR151 activ: 0; MITF inh: 1

Results for O=c1oc2ccccc2c(NC2CCCCCCC2)c1[N+](=O)[O-] ?
FBW7 activator: 0; TEAD-YAP block: -3; GPR151 activ: 0; MITF inh: 12

Results for NC(=O)c1ccc(-c2nc(NCc3cccnc3)c3ncn(-c4ccccc4)c3n2)cc1 ?
FBW7 activator: 0; TEAD-YAP block: 55*; GPR151 activ: 0; MITF inh: 2

What do the screens show for `O=C(O)c1cc(S(=O)(=O)Nc2ccc3c(c2)OCCO3)c(Cl)cc1Cl`?
FBW7 activator: 0; TEAD-YAP block: 36*; GPR151 activ: 1; MITF inh: 5

Results for COc1ccc(N2C(=O)NC(=O)/C(=C/c3cc(Cl)c(O)c(OC)c3)C2=O)cc1 ?
FBW7 activator: 0; TEAD-YAP block: -3; GPR151 activ: 1; MITF inh: 4

How did O=C(Cn1cnc([N+](=O)[O-])c1[N+](=O)[O-])Nc1cc(Oc2ccccc2)cc([N+](=O)[O-])c1 do in these assays?
FBW7 activator: 0; TEAD-YAP block: 42*; GPR151 activ: 0; MITF inh: 16

What do the screens show for `N#Cc1cc(Nc2ccccc2Cl)c([N+](=O)[O-])cc1C#N`?
FBW7 activator: 0; TEAD-YAP block: 74*; GPR151 activ: -1; MITF inh: 4

Results for CC(=O)Nc1ccc(-c2ccncc2)cc1NC(=O)[C@H](N)Cc1cccc(F)c1 ?
FBW7 activator: -1; TEAD-YAP block: 1; GPR151 activ: 0; MITF inh: 5

What do the screens show for `CCOC(=O)CS(=O)(=O)c1ccc(C(=O)N2CCN(c3cc(C)ccc3C)CC2)cc1[N+](=O)[O-]`?
FBW7 activator: 0; TEAD-YAP block: -17; GPR151 activ: 3; MITF inh: 3

Results for CCn1c(=O)c2cc(C(=O)NCc3ccco3)sc2c2ccccc21 ?
FBW7 activator: 0; TEAD-YAP block: -3; GPR151 activ: 0; MITF inh: -6

Results for Cc1ncn(-c2ccc(Nc3nccc(-c4cc(F)cc(-c5cn[nH]c5C)c4)n3)cc2)n1 ?
FBW7 activator: 0; TEAD-YAP block: 37*; GPR151 activ: 2; MITF inh: 6

How did CC(C)n1cnc2c(NCCc3ccc(O)cc3)nc(-c3cccc(N)c3)nc21 do in these assays?
FBW7 activator: 0; TEAD-YAP block: 12; GPR151 activ: 0; MITF inh: 8

How did O=[N+]([O-])c1ccccc1S(=O)(=O)N1CCN(c2ncccn2)CC1 do in these assays?
FBW7 activator: 0; TEAD-YAP block: -2; GPR151 activ: 0; MITF inh: -2

Results for COc1ccc(-c2cc(C(=O)NCC(C)C)no2)cc1OC ?
FBW7 activator: 0; TEAD-YAP block: -42; GPR151 activ: 0; MITF inh: -4

What do the screens show for `CC1(C)CC(N2CCCC2)=CC(=[N+]2CCCC2)C1`?
FBW7 activator: 0; TEAD-YAP block: 52*; GPR151 activ: 1; MITF inh: 0

How did Oc1ccc(Br)cc1CN1CCN(Cc2ccncc2)CC1 do in these assays?
FBW7 activator: 0; TEAD-YAP block: 18; GPR151 activ: 0; MITF inh: 54*

What do the screens show for `CC1CCCC(C)N1C(=O)CSc1nc2ccccc2n1CC(=O)N1CCCCC1` (stereo unspecified)?
FBW7 activator: 0; TEAD-YAP block: 10; GPR151 activ: -1; MITF inh: 16

How did C=CCNc1nc2c(C)cccn2c(=O)c1/C=C1\SC(=S)N(CC=C)C1=O do in these assays?
FBW7 activator: 0; TEAD-YAP block: 2; GPR151 activ: 2; MITF inh: 13

How did O=C(N/N=C/c1ccc(O)cc1O)c1ccc[n+](CCO)c1 do in these assays?
FBW7 activator: -1; TEAD-YAP block: 7; GPR151 activ: 3; MITF inh: 101*

Results for CC(C)(C)c1ncn(-c2ccc(Nc3nccc(-c4cn[nH]c4)n3)cc2)n1 ?
FBW7 activator: 0; TEAD-YAP block: 63*; GPR151 activ: 0; MITF inh: 2

Results for CCN(CC)c1ccc(/C=c2/sc3nc4ccccc4n3c2=O)cc1 ?
FBW7 activator: 0; TEAD-YAP block: 46*; GPR151 activ: 0; MITF inh: 16

What do the screens show for `NC(=O)c1ccc(-c2nc(NCCCN3CCCC3=O)c3ncn(-c4ccsc4)c3n2)cc1`?
FBW7 activator: 0; TEAD-YAP block: 49*; GPR151 activ: 0; MITF inh: 3

Results for CN1CCN(c2cc(-c3ccccn3)nc(-c3ccccn3)n2)CC1 ?
FBW7 activator: -1; TEAD-YAP block: 32; GPR151 activ: 2; MITF inh: 112*

What do the screens show for `CN1CCc2cc(CNC(=O)CC3C(=O)NCCN3Cc3ccc(F)c(F)c3)ccc21` (stereo unspecified)?
FBW7 activator: 0; TEAD-YAP block: -9; GPR151 activ: 1; MITF inh: -12

Results for COc1ccc(-c2cc(-c3ccccc3)c(C#N)c(S(=O)Cc3ccccc3)n2)cc1 (stereo unspecified) ?
FBW7 activator: 0; TEAD-YAP block: 3; GPR151 activ: -1; MITF inh: 5

What do the screens show for `CC(=O)N/C(=N\c1nc(C)cc(C)n1)Nc1ccc2ccccc2c1`?
FBW7 activator: 0; TEAD-YAP block: 52*; GPR151 activ: 0; MITF inh: -5

What do the screens show for `CCCn1c2ccccc2c2nc3cc(OC)c(OC)cc3nc21`?
FBW7 activator: 3.7*; TEAD-YAP block: 10; GPR151 activ: 2; MITF inh: -10

Results for COc1ccc(-c2cn(-c3ccccc3)c3[n+]2CCS3)cc1 ?
FBW7 activator: 0; TEAD-YAP block: 32*; GPR151 activ: 0; MITF inh: 9

What do the screens show for `CC(=O)N1CC(C)Sc2cc(S(=O)(=O)N3CCCCC3)ccc21` (stereo unspecified)?
FBW7 activator: 0; TEAD-YAP block: 5; GPR151 activ: 2; MITF inh: 5

Results for COC(=O)Cn1cnc2sc(C(=O)Nc3ccccc3OC)c(C)c2c1=O ?
FBW7 activator: 0; TEAD-YAP block: -4; GPR151 activ: 2; MITF inh: -10

Results for COc1cc2c(cc1C)C(=O)C(C1(O)C(=O)N(C)c3ccccc31)CC2 (stereo unspecified) ?
FBW7 activator: 0; TEAD-YAP block: 4; GPR151 activ: 1; MITF inh: 8

What do the screens show for `COc1ccc(CCNC(=O)c2cc(Nc3ccc(N4CCOCC4)cc3)nc3ccccc23)cc1`?
FBW7 activator: 0; TEAD-YAP block: 6; GPR151 activ: 0; MITF inh: -6

Results for CCOc1cc(/C=C2\C(=O)ON=C2c2ccccc2)ccc1OC ?
FBW7 activator: 0; TEAD-YAP block: -10; GPR151 activ: -1; MITF inh: 58*

How did CC1=NN(c2nc3ccccc3s2)C(=O)/C1=C\N(C)C do in these assays?
FBW7 activator: 0; TEAD-YAP block: 68*; GPR151 activ: -9; MITF inh: 9

Results for O=C(N/N=C/c1cccc(O)c1O)c1cc(O)cc(O)c1 ?
FBW7 activator: -1; TEAD-YAP block: 31; GPR151 activ: -1; MITF inh: 61*
